Source: PubChem
Dicer processing = human Dicer pre-microRNA cleavage inhibition; z-score at 25 µM; actives 6% (n = 47,000); cat-ELCCA pre-miR-21 Dicer processing, chemiluminescence; hits give high values; in the data active = z-score above about 3, passing the limit was not always enough;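 note: plate controls were vehicle for no effect and no enzyme for full effect; higher signal means more uncleaved substrate so more Dicer inhibition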
Target sequence (Q9UPY3 whole entry, looked up): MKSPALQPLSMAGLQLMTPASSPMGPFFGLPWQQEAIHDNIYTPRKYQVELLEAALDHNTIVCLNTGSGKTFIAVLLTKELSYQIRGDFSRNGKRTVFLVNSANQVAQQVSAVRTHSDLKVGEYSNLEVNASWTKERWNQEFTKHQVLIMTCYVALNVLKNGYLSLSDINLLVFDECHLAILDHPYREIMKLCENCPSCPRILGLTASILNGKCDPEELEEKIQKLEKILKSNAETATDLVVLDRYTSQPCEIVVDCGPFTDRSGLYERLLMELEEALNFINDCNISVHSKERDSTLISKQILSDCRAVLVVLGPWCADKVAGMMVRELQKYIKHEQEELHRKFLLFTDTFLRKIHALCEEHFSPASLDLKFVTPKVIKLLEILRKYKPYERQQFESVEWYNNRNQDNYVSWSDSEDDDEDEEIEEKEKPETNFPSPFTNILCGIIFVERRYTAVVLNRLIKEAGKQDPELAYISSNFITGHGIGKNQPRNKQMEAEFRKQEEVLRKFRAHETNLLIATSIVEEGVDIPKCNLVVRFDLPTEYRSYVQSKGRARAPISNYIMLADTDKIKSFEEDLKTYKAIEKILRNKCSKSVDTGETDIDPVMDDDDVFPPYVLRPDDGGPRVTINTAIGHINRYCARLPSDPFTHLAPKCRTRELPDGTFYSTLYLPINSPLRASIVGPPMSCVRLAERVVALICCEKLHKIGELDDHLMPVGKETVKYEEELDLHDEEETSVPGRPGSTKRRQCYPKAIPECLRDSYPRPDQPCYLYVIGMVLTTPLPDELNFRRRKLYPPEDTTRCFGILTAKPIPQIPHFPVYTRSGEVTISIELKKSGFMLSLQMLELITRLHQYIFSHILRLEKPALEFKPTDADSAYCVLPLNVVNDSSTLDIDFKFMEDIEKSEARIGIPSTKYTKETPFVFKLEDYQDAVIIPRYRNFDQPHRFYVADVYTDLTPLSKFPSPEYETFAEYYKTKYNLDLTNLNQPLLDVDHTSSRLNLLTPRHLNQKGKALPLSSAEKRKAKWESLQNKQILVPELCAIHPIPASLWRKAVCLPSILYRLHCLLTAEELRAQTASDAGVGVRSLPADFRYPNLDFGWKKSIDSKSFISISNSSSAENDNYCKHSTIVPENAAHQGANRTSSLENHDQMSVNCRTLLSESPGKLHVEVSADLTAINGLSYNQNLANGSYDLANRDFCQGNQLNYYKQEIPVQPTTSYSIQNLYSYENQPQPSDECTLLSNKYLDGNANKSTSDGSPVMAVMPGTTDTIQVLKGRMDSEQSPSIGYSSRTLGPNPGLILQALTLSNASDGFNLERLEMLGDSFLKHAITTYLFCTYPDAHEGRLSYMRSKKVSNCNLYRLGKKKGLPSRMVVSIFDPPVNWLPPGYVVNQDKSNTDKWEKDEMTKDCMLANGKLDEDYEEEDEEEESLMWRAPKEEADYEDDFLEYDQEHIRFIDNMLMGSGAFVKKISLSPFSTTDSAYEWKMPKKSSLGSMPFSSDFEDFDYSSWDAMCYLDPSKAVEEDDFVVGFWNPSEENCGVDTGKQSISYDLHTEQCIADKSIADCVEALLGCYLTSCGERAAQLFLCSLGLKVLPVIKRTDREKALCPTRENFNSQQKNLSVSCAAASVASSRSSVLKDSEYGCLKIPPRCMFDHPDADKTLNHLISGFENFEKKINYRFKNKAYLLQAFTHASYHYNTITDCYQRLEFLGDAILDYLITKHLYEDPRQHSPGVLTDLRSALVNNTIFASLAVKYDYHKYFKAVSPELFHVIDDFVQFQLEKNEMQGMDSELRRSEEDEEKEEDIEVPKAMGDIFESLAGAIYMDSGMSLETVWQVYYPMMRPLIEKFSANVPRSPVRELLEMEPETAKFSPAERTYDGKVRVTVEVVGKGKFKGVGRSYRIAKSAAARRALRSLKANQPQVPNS
Active calls of the source: *. Many of the other results were omitted from the sample, so hits are more common in it than they were.

SMILES | Dicer processing
Cc1c(C)c(C)c(S(=O)(=O)Nc2ccccc2N)c(C)c1C | 13*
CN(C)Cc1ccc(CSCCNC(=O)Nc2ccc(OCc3ccccc3)cc2)o1 | -0.63
CC1CCN(CC(C)OC(=O)C2COc3ccccc3O2)CC1 (stereo unspecified) | 0.56
Cc1cc(C)cc(NC(=O)C2Sc3nnc(C)n3NC2c2ccc(F)cc2)c1 (stereo unspecified) | -1.1
COc1ccc(C2CC(c3cc(Cl)ccc3O)=NN2)cc1 (stereo unspecified) | 5.8*
C(=N\Nc1ncc(-c2ccc3c(c2)OCCCO3)s1)/c1cccs1 | 0.37
COC(=O)Cc1cc(=O)n2[nH]c(C(F)(F)F)c(-c3ccc(OC)cc3)c2n1 | 1.2
CCCCOC(=O)C1=C(C)NC2=C(C(=O)CCC2)C1c1ccc(O)c(OC)c1 (stereo unspecified) | -0.54
COCCCNC1=C(C#N)C(=O)NC(c2cccs2)S1 (stereo unspecified) | 3.1*
Cc1ccc(S(=O)(=O)NCc2cccnc2)c(C)c1 | 1.2
COc1ccc(NC(c2ccccn2)c2ccc3cccnc3c2O)cc1 (stereo unspecified) | 3.1*
CC1=C(C(=O)OC(C)C)C(c2cccc(F)c2)n2c(nc3ccccc32)N1 (stereo unspecified) | -1
CSc1sc(C#N)c2c1/C(=N/OC(C)=O)CCC2 | -1
COC(=O)CSc1nc(-c2ccccc2)c2cc(Cl)ccc2n1 | -1.6
Cc1cc(NC(=O)CCC(=O)O)n(C)n1 | 0.37
Fc1ccc(CN2C3=NCCN3c3ccccc32)cc1 | 7.4*
CC1CC(=O)c2cnc3[nH]n(-c4ccccc4)c(=O)c3c2C1 (stereo unspecified) | 1.1
CCCc1cc2c(c(N)n1)c(=O)oc1ccccc12 | -0.55
CCCCC(=O)N(c1ccc2oc(=O)sc2c1)S(=O)(=O)c1cccs1 | -3.9
COc1ccc(/C=C2N=C(/C=C/c3ccccc3)OC/2=O)cc1 | 4.4*
CC(C)c1ccc(NC(=S)NC2CC3CCC2C3)cc1 (stereo unspecified) | -0.06
CC(C)(C)c1cc2nc(C(F)(F)F)cc(Sc3ccc(Cl)cc3)n2n1 | -1.4
CC1=C(C(=O)OCCc2ccccc2)C(c2ccc(C)o2)C2=C(CC(C)(C)CC2=O)N1 (stereo unspecified) | -0.45
C=CCOc1ccc(C2N3CC4(C)CN2CC(C)(C3)C4)cc1 (stereo unspecified) | 2.5
Cc1ccccc1Cn1c(SC(C)C(=O)O)nc2c1c(=O)n(C)c(=O)n2C (stereo unspecified) | 0.7
SMILES | Dicer processing
c1cc(-c2nc3cc4sc(-c5ccn[nH]5)nc4cc3s2)[nH]n1 | 3.2*
COC(=O)C1=C(C)NC2=C(C(=O)CC(c3ccc(OC)cc3)C2)C1c1ccncc1 (stereo unspecified) | 0.26
O=S(=O)(CCSc1ncccn1)c1ccc(F)cc1 | 3*
CCC(NS(=O)(=O)c1ccccc1)C(=O)O (stereo unspecified) | 0.71
Cn1c(SCC(=O)c2c[nH]c3ccccc23)nnc1C1CCCCC1 | 2
CCc1ccc(NC(=S)NNS(=O)(=O)c2ccc(C)cc2)cc1 | -0.96
O=C(NNC(=O)C(F)(F)Sc1ccccc1)c1ccsc1 | -0.09
O=C(c1cccs1)n1ccc(-c2ccc(C#Cc3ccccc3)cc2)n1 | 0.26
NNC(=O)c1c(-c2ccccc2)c(-c2ccccc2)nn2nnnc12 | -0.95
O=C(CN1C2=NCCN2c2ccccc21)c1ccc(Cl)cc1 | 0
CN(C)c1ccc(C(=O)CC2(O)C(=O)N(Cc3ccc(Cl)cc3)c3ccccc32)cc1 (stereo unspecified) | -1.7
CCOC(=O)c1c(NC(=O)CCC(=O)O)sc2c1CCCCC2 | -0.71
C#CCSc1nnnn1-c1c(C)cc(C)cc1C | -2.3
Clc1ccc(-c2nc(-c3cc(Cl)c(Cl)s3)cs2)cc1 | 0.48
c1ccc(-c2cn3ccsc3n2)cc1 | 0.32
COc1ccc(-c2csnn2)cc1S(=O)(=O)Nc1ccccc1 | 2.2
Cn1ncc(C(=O)O/N=C(\c2ccccc2)c2ccccc2N)c1-n1cccc1 | -0.59
COC(=O)c1ccc(C2C(C(=O)OCCc3ccccc3)=C(C)NC3=C2C(=O)CCC3)cc1 (stereo unspecified) | -0.59
Nc1cccc2c(S(=O)(=O)N3CCOCC3)cccc12 | -2.6
COC(=O)Cn1cc(C(=O)C2CCCCC2)c2ccccc21 | -0.91
c1ccc(-c2nnc(-c3ccccc3)o2)cc1 | 1.1
Cc1c(Br)cc2nc3c(nc2c1C)CCCC3 | 1
Cc1ccc(-c2nc3cc(NC(=O)c4ccc([N+](=O)[O-])o4)ccc3o2)cc1 | -0.19
Cc1nn(C)c(Oc2ccc(F)cc2)c1[N+](=O)[O-] | -2.6
Cc1noc(C)c1S(=O)(=O)N1CCC(C(N)=O)(N2CCCCC2)CC1 | -0.36
SMILES | Dicer processing
FC(F)(F)COc1ccc(-c2n[nH]c(=S)n2-c2ccc(Cl)cc2)cn1 | -0.82
Cc1c(-c2nnnn2-c2ccccc2)cnc2ccccc12 | 0.57
CSCC[C@H](NC(=O)OC(C)(C)C)C(=O)OCc1ccc(CC(=O)O)cc1 | 3*
NC(=S)NNc1ccc(Cl)c(Cl)c1 | 2.3
CC(C)c1ccc(NC(=S)N=C(N)N)cc1 | 2.1
CCCc1c(C)nc2ccc(OC)cc2c1SCCC(=O)O | 3.5*
O=C(Nc1ccc2oc(-c3ccccc3Cl)nc2c1)c1ccc([N+](=O)[O-])o1 | 0.83
COCCN1CNc2c(c(=O)n(C)c(=O)n2C)C1 | 3.5*
C(=N\Nc1nc2ccccc2s1)/c1ccco1 | 3.8*
O=C(CSc1nnnn1-c1ccccc1)N1CCN(S(=O)(=O)c2ccccc2)C1 | 2.9
C=CCn1c(N)cc(=O)nc1SCC(=O)Nc1ccccc1 | 0.4
COc1ccc2c(c1)sc(/C=C/c1ccc(O)cc1)[n+]2C | -1.2
Cc1cc(C)n(-c2ccc3cccc(N)c3n2)n1 | 0.98
Cc1ccc(S/C(=C\N(C)C)C(=O)c2ccc(Cl)cc2)cc1 | -0.64
O=C(Cn1cc(C(=O)c2ccco2)c2ccccc21)NCc1ccco1 | -1.1
Cc1n(CC(=O)c2ccc(F)cc2)c2ccccc2[n+]1C | 4.8*
CC12CN3CC(C)(CN(C1)C3c1ccc([N+](=O)[O-])o1)C2 (stereo unspecified) | 0.27
CC(C)(C)NC(=S)N/N=C/c1ccccc1SC(C)(C)C | 0.21
CCSc1sc(C(=O)O)c(-c2ccc(Cl)cc2)c1C#N | 0.05
COc1ccc(NC(=O)Nc2nnc(C3CC3)s2)cc1OC1CCCC1 | 6.5*
CC1(C)CC(=O)C(C(C2=C(O)CC(C)(C)CC2=O)c2cc(Br)ccc2O)C(=O)C1 (stereo unspecified) | -0.06
CC(C)n1c(C(O)c2cccc3ccccc23)nc2ccccc21 (stereo unspecified) | 0.93
Cc1ccc2oc(-c3ccc(Br)cc3)cc(=O)c2c1 | 0.77
